High-throughput results (PubChem BioAssay)
Most compounds without a hit are left out; they make up all but 2.1% or so of the library.
p53 reactivator – mutant p53 re-activation in reporter cells | H1299 p53-A138V BP100-luciferase reporter, luminescence, 24 h | Potency, µM (series often up to 92.2 µM), without a hit: at the top dose activity change, positive = activation, most hits filed as activators | actives 0.063% (n = 320,000); further: potency means the concentration at half of the fitted maximal effect; % of control where 0% means no effect; nearly all actives have a fitted effect of over 45% in size
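H1299 (p53-null), stable ts p53-A138V + BP100-Luc; 1000 cells/well, Opti-MEM/10% FBS; cpd 4 pt, 1:5; 24 h, 37 deg C, 5% CO2; detection reagent 10 min RT; luminescence.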
Mito fusion yeast – mitochondrial division inhibition or fusion activation; S. cerevisiae fusion-defective mutant growth rescue, CellTiterGlo 48 h; Potency, µM (series often up to 46.1 µM), without a hit: at the top dose growth rescue (activation), hits mostly activators; actives 0.23% (n = 320,000); AID 485298; further: potency means the concentration at half of the fitted maximal effect; % of control where 0% means no effect; nearly all actives have a fitted effect of over 45% in size
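Growth-rescue viability read-out: after 48 h at the non-permissive 37C in glycerol/ethanol YPEG, yeast mitochondrial fusion mutants are measured by CellTiterGlo luminescence; compounds (23 nl pinned per well) restoring growth score as division inhibitors or fusion activators.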
ClpP mod – qHTS Assay for Activators of ClpP; ATP-dependent Clp protease proteolytic subunit (Bacillus subtilis (strain 168)), P80244; actives 1.9% (n = 340,000); purified B. subtilis ClpP, FRET peptide cleavage, 20 min; Potency, µM (titrated, usually from 57.5 µM), for inactives: at the top dose activity change, negative = active; active means well fitted falling curve with a large enough effect; inconclusive means small, poorly fitted or top-dose-only effect; inactive means no such curve, though single readings can be large or run the other way; further: potency means the concentration at half of the fitted maximal effect; the source files actives as falling curves though it sought activators and does not explain the sign; nearly all actives have a fitted effect of over 65% in size
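Buffer: 100 mM Tris/HCl pH8, 100 mM KCl, 0.05% low protease BSA, 2.5% glycerol, 0.01% Tween-20. ClpP 10 microg/mL final; 20 min RT; delta FRET normalized to ADEP and DMSO controls.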
B2AR arrestin – agonists driving beta-arrestin recruitment to human beta2-adrenergic receptor | P07550 | beta-arrestin recruitment to beta2AR, cell-based reporter | Potency, µM (doses to about 46.1 µM), without a hit: at the highest dose activation, usual class: activators | actives 0.02% (n = 330,000);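 further: potency means the concentration at half of the fitted maximal effect; 0% = DMSO controls and full agonism = EC100 isoproterenol or metaproterenol; nearly all actives have a fitted effect of over 65% in size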
uPA generation – cell surface uPA generation inhibition. cell surface uPA generation assay, qHTS. Potency, µM (highest dose often 38.3 µM), for the others: at the highest dose activity change, negative = inhibition, usual class: inhibitors. actives 0.31% (n = 330,000). AID 540303; active means well fitted inhibition curve with a large enough effect; inconclusive means small, poorly fitted or top-dose-only effect; inactive means no such curve, though single readings can be large or run the other way; tested in mouse RAW 264.7 cells; further: potency means the concentration at half of the fitted maximal effect; on the % scale 0 is the no-effect control and ±100 the full control effect; nearly all actives have a fitted effect of over 55% in size
Giardia killer – Giardia lamblia killing; Giardia lamblia trophozoite viability; activity change, % at 7.66 µM, hits read low; actives 0.15% (n = 340,000); AID 540267; in the data active means activity change below about -80%; inconclusive means between about -30% and that limit;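 further: parasites exposed to compound for two days anaerobically before the ATP read; on the % scale 0 is the no-effect control and ±100 the full control effect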
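Viability, read as ATP luminescence: trophozoites at 100 cells/well, compound added, 48 hrs anaerobic at 37 deg C, then 15-30 min room-temperature development before reading.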
* hit, by the source's call; ? = inconclusive; / = no result shown; ! = a repeat was not active. Unless noted, the call rests on the fitted dose curve; in most records, active means well fitted curve in the direction sought with a large enough effect; inconclusive means small, poorly fitted or top-dose-only effect, or another doubt; inactive means no such curve, though single readings can be large; an effect the other way counts as inactive or inconclusive.

SMILES | p53 reactivator | Mito fusion yeast | ClpP mod | B2AR arrestin | uPA generation | Giardia killer
Cc1cccc(C(=O)N[C@H](C(=O)Nc2ccc(S(=O)(=O)NC3=NCCCCC3)cc2)C(C)C)c1 | -0.8% | 5.5% | 35.5µM* | 0.4% | / | 7.1
O=C1NC(c2ccccc2)N=C2Oc3ccccc3C=C12 (configuration not stated) | / | / | 11.2µM* | / | -15.6% | -12.7
CC(=O)N1c2ccc(S(=O)(=O)NCCC(=O)Nc3ccc(Br)c(C)c3)cc2CC1C (configuration not stated) | / | / | 0.9% | / | / | /
COc1ccc(-c2ccc(-c3noc(C(C)C)n3)c(OC)n2)cc1 | 12.0% | -6.4% | 56.3% | 0.3% | 3.5% | 1.1
COc1ccccc1C(=O)Nc1ccc2oc(-c3ccc(F)cc3)nc2c1 | 15.9% | 3.6% | 20µM* | 0.2% | 1.0% | 9.0
COC(=O)C1=C(C)NC2=C(C(=O)CCC2)C1c1cn(Cc2ccc(Br)cc2)nc1-c1ccccc1 (configuration not stated) | -14.9% | 0.9% | ? | 0.0% | -3.0% | 4.0
O=C(c1cn(-c2ccccc2)nc1-c1ccc(F)cc1)N1CCCCC1 | -2.3% | 15.8µM* | 0.9% | -0.4% | -4.2% | 1.6
COc1ccc(-c2cc(C(F)(F)F)nc(NCc3ccco3)n2)cc1OC | 4.5% | 1.8% | ? | 0.4% | -10.3% | -3.7
CCOC(=O)c1cc(C#N)c(SCC(=O)O)[nH]c1=O | -3.1% | 9.7% | / | -0.1% | 3.6% | -1.8
Cc1ccc(NC(=O)C(C)c2cccc(C(=O)c3ccccc3)c2)cc1O (configuration not stated) | 5.3% | 13.2% | 20µM* | 7.1% | -7.2% | 4.2
COC1=C(OC)C(=O)c2ccccc2C1=O | / | 25.9µM* | 48.9% | / | / | /
Cc1ccc2c(c1)C(=O)C(=O)N2Cc1ccc(Br)cc1 | -4.3% | / | 5.3% | -0.1% | 4.47µM* | 10.7
CCOc1ccc(-c2nc(C#N)c(N3CCN(CC)CC3)o2)cc1 | -11.6% | -5.7% | 10µM* | -0.1% | 1.7% | 18.8
COc1ccc(C2C=C3CNS(=O)(=O)C3CC2OC(=O)c2cccc(C)c2)cc1 (configuration not stated) | / | / | / | / | / | -8.4
COc1cc(C(=O)NC(=S)NNC(=O)c2cnccn2)cc(OC)c1OC | 20.9% | 1.2% | -1.8% | -0.7% | 10µM* | ?
CSc1ccccc1NC(=O)C1=CC(c2ccc3c(c2)OCO3)=NS(=O)(=O)N1C | / | / | -2.2% | / | / | /
COc1cccc(C2CC(c3cccs3)=NN2C(=O)CSc2nc3ccccc3s2)c1OC (configuration not stated) | -9.7% | 1.6% | 28.2µM* | -0.2% | 0.0% | 5.5
Clc1ccc(-c2nnc(-c3ccco3)o2)cc1 | ? | 2.3% | 11.5% | 0.3% | -11.3% | 12.5
COc1cccc(CCNC(=O)c2cnc3sc(N4CCOCC4)nn3c2=O)c1 | / | / | -16.3% | / | / | /
COc1ccc(-c2nc3cc(C)ccn3c2NCc2ccc3c(c2)OCO3)cc1 | 2.7% | -4.4% | 28.2µM* | 0.3% | 0.8% | -5.5
COc1ccc(OC)c(NC(=O)Cn2cc(C(=O)c3cccs3)c3ccccc32)c1 | / | / | -9.0% | / | / | /
Nc1ccc(C(=O)Nc2ccc(OC(F)(F)C(F)F)c(NC(=O)c3ccc(N)cc3)c2)cc1 | -9.4% | -4.0% | 15.8µM* | -0.6% | 6.1% | 2.2
CC(C)(C)c1cc(=O)n2c(C#N)c(C#N)nc2[nH]1 | -9.7% | 3.1% | 28.2µM* | -0.1% | 1.7% | -17.3
CCn1cc(C(=O)NCCN(CC(C)C)CC(C)C)c(=O)c2cc(S(=O)(=O)N(C)C3CCCCC3)ccc21 | / | / | 0.6% | / | / | /
Cc1ccc(S(=O)(=O)N2CCC(C(=O)NCCCn3ccnc3)CC2)cc1 | 18.9% | 1.8% | 15.8µM* | -0.3% | 2.5% | -22.1
SMILES | p53 reactivator | Mito fusion yeast | ClpP mod | B2AR arrestin | uPA generation | Giardia killer
CCn1ncc(C2C(C(=O)Nc3ccc(C)cn3)=C(C)NC3=C2C(=O)CCC3)c1C (configuration not stated) | 5.8% | -0.1% | 1.9% | 8.8% | 11.3% | -9.4
C[N+]1(CC(=O)c2ccc(I)cc2)CCCc2ccccc21 (configuration not stated) | / | / | -2.3% | / | / | /
COCCCNC(=O)C1CCN(c2nc(C)cc(C)n2)CC1 | -4.6% | 0.7% | ? | -0.1% | / | 7.5
Cc1cc(C(F)(F)F)nn1-c1nc(-c2ccccc2)cc(C(F)(F)F)n1 | / | / | -2.5% | / | / | /
Cc1cc2nc(-c3cccnc3SCC(=O)NCc3ccco3)[nH]c2cc1C | ? | -12.4% | 15.8µM* | -0.4% | ? | -28.0
CCC1CCc2sc(C(=O)NNC(=O)c3ccncc3)cc2C1 (configuration not stated) | 2.4% | 4.6% | 14.1µM* | -0.1% | -16.0% | -12.9
CC(C)(C)c1ccc(OCC(=O)N/N=C/c2ccc(N3CCOCC3)cc2)cc1 | -0.1% | 4.7% | 35.5µM* | -0.4% | -2.4% | 0.3
CCOC(=O)c1cn(CC(=O)Nc2cccc(Cl)c2C)nn1 | -2.5% | 0.4% | 35.5µM*! | -0.8% | -2.9% | 1.0
O=C(NCCc1ccccc1)c1ccc2c(c1)CCN2S(=O)(=O)c1ccccc1 | / | / | -1.5% | / | / | /
c1ccc(COc2ccc(OCCCN3CCCCC3)cc2)cc1 | ? | -3.0% | -4.3% | -0.1% | -9.3% | 3.0
CCOC(=O)c1ccccc1NC(=O)c1cnc(N2CCOCC2)c2ccccc12 | / | / | 31.6µM* | / | / | /
C=C1NN(Cc2ccccc2)C(=O)N1c1ccc(OC)cc1 | / | / | -1.7% | / | / | /
O=C(Nc1ccc2nc(SCC(=O)N3CCc4ccccc43)sc2c1)c1ccccc1 | / | / | 8.91µM* | / | / | /
CCOC(=O)C1CCN(C(=O)Nc2ccc3nc(C)c(C)nc3c2)CC1 | -11.2% | -1.9% | 12.6µM* | 0.0% | 3.8% | 9.1
Cc1ccc(-c2nnc(Nc3ccc(C(=O)N(C)C)cc3)c3ccccc23)cc1S(=O)(=O)N(C)C | / | / | -1.5% | / | / | /
O=C(/C=C/c1cccs1)Nc1cccc(NC(=O)/C=C/c2cccs2)n1 | ? | 14.1µM* | -3.5% | -0.7% | -6.5% | 5.2
Cc1ccc2c(c1)c1c(n2C)-c2[nH]ncc2CC1 | 22.2% | -18.6% | 12.6µM* | -0.4% | 1.3% | -18.3
CCN(CC)CCCn1c(=S)[nH]c2ncccc2c1=O | 1.8% | 1.5% | 31.6µM* | -0.1% | 0.2% | -1.9
CCCOC(=O)CSc1nnc(-c2ccccc2)o1 | / | / | -0.5% | / | / | /
CC(C)(C)c1cc(C(F)(F)F)c(C#N)c(=O)[nH]1 | 5.1% | -1.7% | ? | 0.1% | 1.6% | -2.2
